Reference: PubChem BioAssay AID1224921 (Broad Institute, 2016)
Hit rate of the full screen: of about 1,400 compounds, about 350 (25%) were called active. Roughly 2% stayed inconclusive and do not appear here. No rule for the calls is given here. Only a sample is shown. Entries with a potency or affinity are not part of this list.

Assay: C. difficile growth inhibition, confirmation, 4-point retest (AID 1224921);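 also: plate controls were DMSO wells for no effect and levofloxacin 16 µg/mL wells for full effect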
Conditions: Clostridioides difficile clinical isolate growth, OD600, 24 h, hits give low values; at 30 µM unless noted

Max activity, inactive:
CCC(CO)Oc1cc(NCc2ccccc2)c2ncn(C(C)C)c2c1 (configuration not stated) -5.47% [at 8 µM]
CCS(=O)(=O)Nc1ccc2c(c1)C(=O)N(C)C[C@H](OC)[C@H](C)CN(CC1CCCC1)[C@@H](C)CO2 11.3%
CC(C)=CCN(C(=O)C#Cc1ccccc1)[C@H](CO)c1ccccc1 14.2% [at 1.95 µM]
C[C@H](CO)N1C[C@H](C)[C@H](CN(C)Cc2ccc(C(F)(F)F)cc2)OCCCC[C@H](C)Oc2ccc(NS(C)(=O)=O)cc2C1=O 5.77% [at 1.95 µM]
CCCC#Cc1ccc2c(c1)O[C@@H](CN(C)Cc1ccncc1)[C@H](C)CN([C@@H](C)CO)S2(=O)=O -9.09% [at 1.95 µM]
CO[C@@H]1CN(C)C(=O)c2ccc(NC(=O)c3nc4ccccc4s3)cc2OC[C@H](C)N(Cc2cccnc2)C[C@H]1C 25.4%
CCCC(O)C#Cc1cnc2c(c1)C(=O)N([C@H](C)CO)C[C@H](C)[C@H](CN(C)Cc1ccncc1)O2 (some centres not stated) 12%
C[C@H](CO)N1C[C@H](C)[C@H](CN(C)C(=O)c2cccc(F)c2)Oc2ncc(C3=CCCCC3)cc2C1=O -6.68% [at 8 µM]
C[C@@H]1CN([C@H](C)CO)C(=O)c2c(c3ccccc3n2C)-c2ccccc2CO[C@@H]1CN(C)S(=O)(=O)CC(F)(F)F 28.3%
Cc1ccccc1S(=O)(=O)NCC[C@@H]1CC[C@@H](NC(=O)Nc2cccc(Cl)c2)[C@@H](CO)O1 23.9%
C[C@H]1CN([C@@H](C)CO)C(=O)Cc2cc(NS(C)(=O)=O)ccc2O[C@@H]1CN(C)Cc1ccccc1 11.3%
COCC(=O)Nc1ccc2c(c1)OC[C@@H](C)N(Cc1cncnc1)C[C@H](C)[C@@H](OC)CN(C)C2=O -8.05% [at 1.95 µM]
C[C@H](CO)N1C[C@H](C)[C@H](CN(C)S(=O)(=O)c2ccsc2)OCc2ccccc2-c2ccccc2C1=O -12.1% [at 0.5 µM]
C[C@H](O)C#Cc1ccc2c(c1)O[C@H](CN(C)CC1CCCCC1)[C@H](C)CN([C@H](C)CO)S2(=O)=O 20.7%
C[C@H]1CN([C@@H](C)CO)C(=O)c2cc(NC(=O)Cc3ccccc3)ccc2O[C@@H]1CN(C)C(=O)Nc1ccccc1 -13.4% [at 0.5 µM]
C[C@H](NC(=O)C[C@H]1C=C[C@@H](NC(=O)CN2CCOCC2)[C@H](CO)O1)c1ccccc1 -8.28% [at 8 µM]
C/C=C/c1cnc2c(c1)C(=O)N([C@H](C)CO)C[C@@H](C)[C@@H](CN(C)Cc1ccc(F)cc1)O2 -15% [at 0.5 µM]
COc1ccccc1S(=O)(=O)N[C@H]1C=C[C@@H](CC(=O)N2CCCCC2)O[C@@H]1CO -9.97% [at 8 µM]
CO[C@@H]1CN(C)C(=O)c2ccc(NC(=O)c3ccccc3F)cc2OC[C@H](C)N(CC2CC2)C[C@@H]1C -12.3% [at 8 µM]
CCCC#Cc1ccc2c(c1)O[C@H](CN(C)Cc1cccnc1)[C@@H](C)CN([C@@H](C)CO)S2(=O)=O 13.7% [at 8 µM]
CCCNC(=O)N1C[C@H](C)[C@H](OC)CN(C)C(=O)c2cc(NC(C)=O)ccc2OC[C@H]1C 4.83% [at 8 µM]
CC(=O)N(C)C[C@@H]1Oc2ncc(C#Cc3ccc(F)cc3)cc2C(=O)N([C@@H](C)CO)C[C@@H]1C 32.1%
C/C=C/c1ccc2c(c1)O[C@H](CN(C)C(=O)Cc1ccncc1)[C@@H](C)CN([C@H](C)CO)S2(=O)=O -10.9% [at 8 µM]
CCCN1C[C@@H](C)[C@@H](OC)CN(C)C(=O)c2cc(NC(=O)c3cccc(OC)c3)ccc2OC[C@@H]1C -16.1% [at 1.95 µM]
COc1ccccc1C#Cc1ccc2c(c1)O[C@H](CN(C)Cc1cccnc1)[C@H](C)CN([C@@H](C)CO)S2(=O)=O 25.3%
Cc1ccccc1-c1ccc2c(c1)O[C@@H](CN(C)Cc1ccncc1)[C@@H](C)CN([C@H](C)CO)S2(=O)=O 49.5%
CO[C@H]1CN(C)C(=O)c2ccc(NC(=O)C3CC3)cc2OC[C@H](C)N(Cc2cncnc2)C[C@H]1C -10.1% [at 1.95 µM]
CO[C@@H]1CN(C)C(=O)c2ccc(NC(=O)Nc3ccccc3)cc2OC[C@H](C)NC[C@@H]1C -13.5% [at 8 µM]
CO[C@@H]1CN(C)C(=O)c2ccc(NC(=O)c3nc4ccccc4s3)cc2OC[C@H](C)N(Cc2ccncc2)C[C@@H]1C 26.2%
CO[C@H]1CN(C)C(=O)c2ccc(NC(=O)Nc3ccccc3)cc2OC[C@H](C)NC[C@H]1C -20.9% [at 8 µM]
CO[C@@H]1CN(C)C(=O)c2ccc(NC(=O)Nc3ccccc3)cc2OC[C@H](C)NC[C@H]1C -11.5% [at 0.5 µM]
CO[C@@H]1CN(C)C(=O)c2ccc(NC(=O)c3nc4ccccc4s3)cc2OC[C@@H](C)N(Cc2ccncc2)C[C@@H]1C 23.4%
CO[C@H]1CN(C)C(=O)c2ccc(NC(=O)Nc3ccccc3)cc2OC[C@@H](C)NC[C@H]1C -11.9%
COc1ccccc1S(=O)(=O)N[C@H]1C=C[C@H](CC(=O)N2CCCCC2)O[C@@H]1CO -11.2% [at 1.95 µM]
C[C@H](NC(=O)C[C@@H]1C[C@@H]2c3cc(NC(=O)NC4CCCCC4)ccc3O[C@@H]2[C@@H](CO)O1)c1ccccc1 6.02% [at 8 µM]
CO[C@H]1CN(C)C(=O)c2cc(NC(=O)c3cc(C)on3)ccc2OC[C@H](C)N(C(C)=O)C[C@H]1C -7.95% [at 1.95 µM]
O=C(C[C@@H]1C[C@@H]2c3cc(NC(=O)Nc4ccc(C(F)(F)F)cc4)ccc3O[C@@H]2[C@@H](CO)O1)NCC1CC1 20.8% [at 35 µM]
CC(C)[C@@H](C)NC(=O)N(C)C[C@@H]1OCc2ccccc2-c2ccccc2C(=O)N([C@H](C)CO)C[C@H]1C 47.6% [at 35 µM]
CO[C@H]1CN(C)C(=O)c2cc(NC(=O)C3CCC3)ccc2OC[C@H](C)N(Cc2ccc(F)cc2)C[C@H]1C 14.5%
COc1ccc(-c2ccc([C@H]3[C@H](C#N)N(C(=O)NC4CCCCC4)[C@H]3CO)cc2)cc1 32.4%
C[C@@H]1CN([C@H](C)CO)C(=O)c2cc(NC(=O)Nc3ccc(F)cc3)ccc2O[C@@H](C)CCCCO[C@H]1CN(C)Cc1ccc2c(c1)OCO2 -9.48%
C[C@@H]1CCCCO[C@H](CN(C)Cc2ccc3c(c2)OCO3)[C@H](C)CN([C@@H](C)CO)C(=O)c2cc(NC(=O)Nc3ccc(F)cc3)ccc2O1 23.7%
C[C@@H]1CCCCO[C@H](CN(C)Cc2ccc3c(c2)OCO3)[C@@H](C)CN([C@H](C)CO)C(=O)c2cc(NC(=O)Nc3ccc(C(F)(F)F)cc3)ccc2O1 15.4% [at 1.95 µM]
C[C@@H]1CN([C@H](C)CO)C(=O)c2cc(NC(=O)Nc3ccc(C(F)(F)F)cc3)ccc2O[C@@H](C)CCCCO[C@@H]1CN(C)Cc1ccc2c(c1)OCO2 29.4% [at 1.95 µM]
C[C@H](CO)N1C[C@H](C)[C@H](CN(C)Cc2ccc3c(c2)OCO3)OCCCC[C@H](C)Oc2ccc(NC(=O)Nc3ccc(F)cc3)cc2C1=O -7.04% [at 0.5 µM]
C[C@H](CO)N1C[C@H](C)[C@H](CN(C)Cc2ccc3c(c2)OCO3)OCCCC[C@H](C)Oc2ccc(NC(=O)Nc3ccc(C(F)(F)F)cc3)cc2C1=O 31.6% [at 0.5 µM]
CC(C)CC#Cc1ccc2c(c1)O[C@@H](CN(C)CC1CCOCC1)[C@H](C)CN([C@@H](C)CO)S2(=O)=O 17.9%
CO[C@@H]1CN(C)C(=O)c2ccc(NC(=O)c3nc4ccccc4s3)cc2OC[C@@H](C)N(Cc2cccnc2)C[C@H]1C 33.1%
CC(C)CC#Cc1ccc2c(c1)O[C@H](CN(C)Cc1ccccc1F)[C@H](C)CN([C@H](C)CO)S2(=O)=O 28.2%
COc1ccccc1S(=O)(=O)N(C)C[C@H]1OCc2ccccc2-c2c(n(C)c3ccccc23)C(=O)N([C@@H](C)CO)C[C@H]1C 11.5%
C[C@@H]1CN([C@H](C)CO)S(=O)(=O)c2ccc(-c3ccccc3)cc2O[C@H]1CN(C)Cc1cccnc1 46%
CN1CCN(C(=O)C[C@@H]2C[C@@H]3c4cc(NC(=O)Nc5ccc(C(F)(F)F)cc5)ccc4O[C@@H]3[C@H](CO)O2)CC1 30.1%
Cc1ccccc1-c1ccc2c(c1)O[C@@H](CN(C)Cc1ccncc1)[C@H](C)CN([C@@H](C)CO)S2(=O)=O 33.1%
CCNC(=O)C[C@@H]1CC[C@H](NC(=O)C2CC2)[C@@H](CO)O1 -9.17%
O=C(NCC[C@H]1CC[C@@H](NC(=O)C2CCCCC2)[C@@H](CO)O1)Nc1ccc(Cl)cc1 15.3% [at 8 µM]
O=C(NCC[C@@H]1CC[C@H](NC(=O)C2CCCCC2)[C@@H](CO)O1)Nc1ccc(Cl)cc1 16.1% [at 8 µM]
O=C(Nc1ccc2c(c1)OCO2)N[C@H]1CC[C@H](CCNC(=O)C2CC2)O[C@@H]1CO -10.4% [at 1.95 µM]
